In PubChem BioAssay AID1159580 (chemical genetic matrix, 2015):
Several values for one entry are separate records, joined by “and”; a condition that tells them apart may be missing. Identical values can stand only once. Hit rate of the full screen: of about 5,500 compounds, about 2,000 (36%) were called active. Roughly 18% stayed inconclusive and do not appear here. Cut-off read from the data, not from the text of the source: active = normalized growth mostly below about 0.91 (no sharp cut-off); inconclusive = no clear call, values can overlap the other calls; inactive = mostly above about 0.92. Some of the results follow.

Experiment: chemical genetic growth profiling, strain panel (AID 1159580);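 note: tested at 20 µM; growth read once vehicle control cultures reached saturation at 30 °C; 1 = growth at the plate median or of vehicle wells; lower values mean less growth of the strain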
Conditions: S. cerevisiae deletion strains, growth OD

Measured: normalized growth

Nc1ccc(C(=O)Oc2ccccc2)c(O)c1
0.651 (active) and 0.94 (inactive): locus YJL095W, strain BCK1, stronger effect = lower value
active: locus YCL029C, strain bik1, stronger effect = lower value 0.883 | locus YCR088W, strain abp1, stronger effect = lower value 0.921 | locus YDL074C, strain BRE1, stronger effect = lower value 0.67 | locus YDL134C, strain PPH21, stronger effect = lower value 0.837 | locus YDL192W, strain arf1, stronger effect = lower value 0.807 | locus YDR101C, strain arx1, stronger effect = lower value 0.864 | locus YDR137W, strain rgp1, stronger effect = lower value 0.545 | locus YDR159W, strain sac3, stronger effect = lower value 0.862 | locus YDR162C, strain NBP2, stronger effect = lower value 0.567 | locus YDR318W, strain mcm21, stronger effect = lower value 0.765 | locus YDR388W, stronger effect = lower value 0.884 | locus YDR502C, strain sam2, stronger effect = lower value 0.767 | locus YER110C, stronger effect = lower value 0.86 | locus YER155C, strain BEM2 (second series), stronger effect = lower value 0.533 | locus YER167W, strain BCK2, stronger effect = lower value 0.759 | locus YGL078C, strain dbp3, stronger effect = lower value 0.893 | locus YGL086W, strain mad1, stronger effect = lower value 0.801 | locus YGL173C, strain kem1, stronger effect = lower value 0.899 | locus YGL240W, strain doc1, stronger effect = lower value 0.864 | locus YGL248W, strain PDE1, stronger effect = lower value 0.864 | locus YGR135W, strain pre9, stronger effect = lower value 0.676 | locus YGR252W, strain gcn5, stronger effect = lower value 0.589 | locus YHR079C, strain IRE1 (second series), stronger effect = lower value 0.864 | locus YHR129C, strain ARP1, stronger effect = lower value 0.88 | locus YHR200W, strain rpn10, stronger effect = lower value 0.913 | locus YIL066C, strain RNR3, stronger effect = lower value 0.741 | locus YIL125W, strain kgd1, stronger effect = lower value 0.922 | locus YIR030C, strain dcg1, stronger effect = lower value 0.867 | locus YJL168C, strain set2, stronger effect = lower value 0.921
0.9 (active) and 0.937 (inactive): locus YHR030C, strain SLT2, stronger effect = lower value
inactive: locus YAL021C, strain ccr4, stronger effect = lower value 0.967 | locus YAL026C, strain drs2, stronger effect = lower value 0.915 | locus YAL030W, strain snc1, stronger effect = lower value 0.935 | locus YBL061C, strain skt5, stronger effect = lower value 0.932 | locus YBR009C, strain hhf1, stronger effect = lower value 0.934 | locus YBR021W, strain FUR4, stronger effect = lower value 0.981 | locus YBR023C, strain chs3, stronger effect = lower value 0.925 | locus YBR171W, strain sec66, stronger effect = lower value 0.937 | locus YBR229C, strain ROT2, stronger effect = lower value 0.948 | locus YBR231C, strain swc5, stronger effect = lower value 0.954 | locus YBR279W, strain paf1, stronger effect = lower value 0.957 | locus YCL011C, strain gbp2, stronger effect = lower value 0.929 | locus YCL016C, strain dcc1, stronger effect = lower value 0.942 | locus YCL061C, strain MRC1, stronger effect = lower value 0.951 | locus YCL069W, strain vba3, stronger effect = lower value 0.95 | locus YDL005C, strain med2, stronger effect = lower value 0.971 | locus YDL035C, strain GPR1, stronger effect = lower value 0.867 | locus YDL040C, strain nat1, stronger effect = lower value 0.938 | locus YDL101C, strain DUN1, stronger effect = lower value 0.906 | locus YDL185W, strain tfp1, stronger effect = lower value 0.966 | locus YDR001C, strain nth1, stronger effect = lower value 0.936 | locus YDR069C, strain doa4, stronger effect = lower value 0.948 | locus YDR150W, strain NUM1, stronger effect = lower value 0.957 | locus YDR195W, strain ref2 1.04 | locus YDR297W, strain sur2, stronger effect = lower value 0.932 | locus YDR334W, strain swr1, stronger effect = lower value 0.944 | locus YDR335W, strain msn5, stronger effect = lower value 0.941 | locus YDR392W, strain spt3, stronger effect = lower value 0.81 | locus YEL003W, strain gim4, stronger effect = lower value 0.933 | locus YEL037C, strain rad23, stronger effect = lower value 0.946 | locus YEL061C, strain CIN8 (second series), stronger effect = lower value 0.916 | locus YEL061C, strain CIN8, stronger effect = lower value 0.938 | locus YER015W, strain faa2, stronger effect = lower value 0.944 | locus YER016W, strain bim1, stronger effect = lower value 0.941 | locus YER111C, strain swi4, stronger effect = lower value 0.938 | locus YER155C, strain BEM2, stronger effect = lower value 0.947 | locus YFR010W, strain ubp6, stronger effect = lower value 0.95 | locus YGL167C, strain pmr1, stronger effect = lower value 0.942 | locus YGL227W, strain vid30, stronger effect = lower value 0.927 | locus YGL253W, strain hxk2, stronger effect = lower value 0.967 | locus YHR013C, strain ard1, stronger effect = lower value 0.907 | locus YHR027C, strain rpn1, stronger effect = lower value 0.945 | locus YHR079C, strain IRE1, stronger effect = lower value 0.929 | locus YHR094C, strain hxt1, stronger effect = lower value 0.926 | locus YHR142W, strain chs7, stronger effect = lower value 0.894 | locus YIL073C, strain SPO22, stronger effect = lower value 0.764 | locus YJL092W, strain hpr5, stronger effect = lower value 0.943 | locus YJL095W, strain BCK1 (second series), stronger effect = lower value 0.936 | locus YJL115W, strain asf1, stronger effect = lower value 0.936 | locus YJL129C, strain trk1, stronger effect = lower value 0.892 | locus YJL134W, strain LCB3, stronger effect = lower value 0.955 | locus YJL154C, strain vps35, stronger effect = lower value 0.941 | locus YJL164C, strain tpk1, stronger effect = lower value 0.919 | locus YJL166W, strain qcr8, stronger effect = lower value 0.935 | locus YJL187C, strain SWE1 (second series), stronger effect = lower value 0.876 | locus YJL187C, strain SWE1, stronger effect = lower value 0.944
